From PubChem BioAssay (NCI) come the findings set out here.

This is part of a sample that, as a whole, favours compounds with a hit. Of some 79,000 tested, about 15% had one in any assay. Values without a mark were called inactive. Activity calls are given as the source filed them. Rule as the data show it: active = growth inhibition above about 70%; inactive = the rest.

A short description of experiment [1]: NCI Yeast Anticancer Drug Screen. Data for the rad50 strain (AID 155).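 Also: 0% = growth of vehicle-only cultures of the same strain.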 Conditions: S. cerevisiae rad50 strain growth inhibition; at 50.0 µM; hits give high values. A digest of the protocol: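 DNA repair mutant yeast, compound exposure, growth read-out; inhibition is taken relative to vehicle.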
Experiment [2] can be described thus: NCI Yeast Anticancer Drug Screen. Data for the mec2-1 strain (AID 157). The settings on record: S. cerevisiae mec2-1 strain, at 50.0 µM, hits give high values. A digest of the protocol: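 Cells of the genetically defined mec2-1 yeast strain are incubated with test compound. Inhibition of growth is calculated against vehicle-treated controls.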
Experiment [3] in a line: NCI Yeast Anticancer Drug Screen. Data for the sgs1 mgt1 strain (AID 161).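 Also: 0% = growth of cultures given vehicle only.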 Conditions: S. cerevisiae sgs1 mgt1 strain, at 50.0 µM, hits give high values. Summed up: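 Inhibition of yeast growth, normalised to vehicle-treated controls, is reported for a strain bearing genetic alterations in DNA damage repair.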
A short description of experiment [4]: NCI Yeast Anticancer Drug Screen. Data for the cln2 rad14 strain (AID 165).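 Also: 0% = growth equal to vehicle treated cultures.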 The settings on record: S. cerevisiae cln2 rad14 strain, at 50.0 µM, hits give high values. Summed up:
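The screen exposed genetically defined yeast (cln2 rad14) to test compounds and scored growth inhibition relative to vehicle-treated controls.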

Experiment [5] can be described thus: NCI Yeast Anticancer Drug Screen. Data for the bub3 strain (AID 167). The settings on record: S. cerevisiae bub3 mutant strain, at 50.0 µM, hits give high values. Summed up:
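In this screen, a yeast mutant lacking normal mitotic checkpoint function is challenged with compound. Relative growth versus vehicle gives the inhibition value.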

A short description of experiment [6]: NCI Yeast Anticancer Drug Screen. Data for the mlh1 rad18 strain (AID 175). Conditions: S. cerevisiae mlh1 rad18 strain growth inhibition; at 50.0 µM; hits give high values. A digest of the protocol: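 Compound-treated yeast growth, normalised to vehicle controls. Strain bears defined DNA repair mutations.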

In the case of `CC(C)(C)c1cc2c(=O)o[s+]3oc(=O)c(c1)c23`, the growth inhibition in experiment [1] was 10.2%; in experiment [2], -8.75%; in experiment [3], 6.75%; in experiment [4] it was 1.35%; in experiment [5], 6.15%; in experiment [6], 14.8%.
On to `COC(=O)C1C(OC(=O)c2ccccc2)CC2CCC1N2C(N)=O` (stereo unspecified), for which the growth inhibition in experiment [1] is -12.6%; in experiment [2], -0.75%; in experiment [3], -8.05%; in experiment [4], -23%; in experiment [5] it was -15.9%; in experiment [6] it was 3.3%.
For `O=C1NC(=O)C(CCO)(c2ccccc2)C(=O)N1`, the growth inhibition in experiment [1] was -21.6%; in experiment [2] it was -13%; in experiment [3] it was -4.4%; in experiment [4], -6.25%; in experiment [5], -11.7%; in experiment [6], -4.15%.
For the compound `CC1CNCCN1c1ccc(Cl)cc1` (stereo unspecified), the growth inhibition in experiment [1] was 13.6%; in experiment [2], -20.8%; in experiment [3], 11.2%; in experiment [4], 20.1%; in experiment [5] it was 22.8%; in experiment [6] it was 6.15%.
Take `Cc1nc2cccc(F)c2c(=O)n1-c1nnc(C(F)(F)F)s1`: the growth inhibition was 16.9% in experiment [1]; 8.8% in experiment [2]; 16.5% in experiment [3]; 10.8% in experiment [4]; -6.4% in experiment [5]; 15.5% in experiment [6].
Turning to `O=C(Nc1ccccc1F)C(Cl)(Cl)Cl`, the growth inhibition in experiment [1] was 6.55%; in experiment [2], -5.2%; in experiment [3] it was 9.3%; in experiment [4], -5%; in experiment [5], 16.7%; in experiment [6], 26.2%.
As for `NC(CCSCCF)C(=O)O` (stereo unspecified), the growth inhibition is 36.9% in experiment [1]; 8.6% in experiment [2]; 12.8% in experiment [3]; -2.65% in experiment [4]; 24.4% in experiment [5]; 35% in experiment [6].
Take `[CH3][Sb]1([Cl])[CH2]CCC[CH2]1`: the growth inhibition is 0.5% in experiment [1]; 32.9% in experiment [2]; 11.1% in experiment [3]; -6.1% in experiment [4]; 32% in experiment [5]; 36.2% in experiment [6].
Take `COc1ccc([Se]c2ccc(OC)cc2OC)c(OC)c1`: the growth inhibition in experiment [1] was -19.1%; in experiment [2], -39%; in experiment [3], 2.8%; in experiment [4], -18.3%; in experiment [5], 8.5%; in experiment [6], -13.2%.
`COC(=O)C1=COC(C)[C@H]2CN3CCc4c([nH]c5cc(OC)ccc45)C3CC12` (stereo partly specified): the growth inhibition is -0.6% in experiment [1]; -9.95% in experiment [2]; -7.65% in experiment [3]; 0.9% in experiment [4]; -12.8% in experiment [5]; -9.1% in experiment [6].
As for `O=NN(Cc1ccccc1)Cc1ccccc1`, the growth inhibition is 2.55% in experiment [1]; 0.1% in experiment [2]; 3.1% in experiment [3]; 0.5% in experiment [4]; 8.6% in experiment [5]; 21.4% in experiment [6].
`CCOC(=S)S.[Pb]`: the growth inhibition in experiment [1] was 18.9%; in experiment [2], 21.8%; in experiment [3], 27.2%; in experiment [4], 13.6%; in experiment [5] it was 26.2%; in experiment [6] it was 9.7%.
Regarding `FC(F)(F)C(OP(OC(C(F)(F)F)C(F)(F)F)OC(C(F)(F)F)C(F)(F)F)C(F)(F)F`, the growth inhibition was 27.4% in experiment [1]; 8.95% in experiment [2]; 2.6% in experiment [3]; 1.55% in experiment [4]; -4.9% in experiment [5]; 28.1% in experiment [6].
With `O=[N+]([O-])C(CO)CCCC(CO)[N+](=O)[O-]` (stereo unspecified), the growth inhibition in experiment [1] was 11.7%; in experiment [2], -6%; in experiment [3], 5.65%; in experiment [4], -37.1%; in experiment [5] it was -20.4%; in experiment [6] it was 11.4%.
Take `CN1C(=O)C(=CN(C)c2ccccc2)C(=O)N(C)C1=O`: the growth inhibition in experiment [1] was 13.2%; in experiment [2] it was 8.4%; in experiment [3] it was 23.7%; in experiment [4], 13.5%; in experiment [5] it was 4.4%; in experiment [6], -8.85%.
`C[N+]12CCC34C5=CC(=O)C(=O)C=C5[N+]5(C)C(=O)CC6OCC=C(C1)C(CC32)C6C45` (stereo unspecified): the growth inhibition is -2% in experiment [1]; -22.1% in experiment [2]; 4.65% in experiment [3]; 10.9% in experiment [4]; 11.7% in experiment [5]; 0.7% in experiment [6].
As for `c1c2c(cc3c1OCO3)-c1cc3ccc4c(c3c[n+]1CC2)OCO4`, the growth inhibition in experiment [1] is 9.2%; in experiment [2] it was -9.1%; in experiment [3], 0.35%; in experiment [4] it was 4.9%; in experiment [5], -48.5%; in experiment [6] it was -52.5%.
Regarding `C#CC(=O)[O][Sn]([c]1ccccc1)([c]1ccccc1)[c]1ccccc1`, the growth inhibition is 99% (active) in experiment [1]; 99.1% (active) in experiment [2]; 99.3% (active) in experiment [3]; 99.2% (active) in experiment [4]; 98.9% (active) in experiment [5]; 99% (active) in experiment [6].
As to `O=[N+]([O-])c1ccc(OCCOCCOc2ccc(S(=O)(=O)F)cc2)c(Cl)c1`, the growth inhibition was 56.2% in experiment [1]; 15.4% in experiment [2]; 21.8% in experiment [3]; 29.6% in experiment [4]; 45.4% in experiment [5]; 56.5% in experiment [6].
With `O=C(O)C(O)(Cl)c1cccs1` (stereo unspecified), the growth inhibition was -0.5% in experiment [1]; -3.35% in experiment [2]; -4.8% in experiment [3]; -16.6% in experiment [4]; -7.15% in experiment [5]; 14.8% in experiment [6].
Turning to `CN(C)P1(=O)OCC(C(C)(C)C)CN1c1ccccc1` (stereo unspecified), the growth inhibition in experiment [1] was -6.6%; in experiment [2], 2.95%; in experiment [3], -2.8%; in experiment [4], -22.2%; in experiment [5], -12.9%; in experiment [6], -14.3%.
